{"source": "PubChem BioAssay (EPA / NIEHS)", "note": "Several values for one entry are separate records, joined by “and”; a condition that tells them apart may be missing. Equal entries are not always repeated. More than one record can exist for a structure, and the calls need not agree. Activity calls are given as the source filed them. Rule for the calls: active = hit-call score of the fitted dose curve at least 0.9, where 1 is the maximum; inactive = score below 0.9."}
{"read-out": "Pselectin, SELP (gene 6403)", "experiment": "BSK_4H_Pselectin: BioMAP Diversity Plus: 4H Assay for Pselectin Biomarker Activity (AID 2283026)", "conditions": "primary human endothelial cells (HUVEC); actives raise or lower the signal", "experimental": "BSK_4H is a cell-based, multiplexed-readout assay that uses umbilical vein endothelium, a human vascular primary cell, with measurements taken at 24 hours after chemical dosing in a 96-well plate.BSK_4H_Pselectin is an assay component measured in the BSK_4H assay. It measures P-Selectin antibody related to regulation of gene expression using ELISA technology.Data from the assay component BSK_4H_Pselectin was analyzed into 1 assay endpoint. This assay endpoint, BSK_4H_Pselectin, was analyzed with bidirectional fitting relative to DMSO as the negative control and baseline of activity. Using a type of binding reporter, gain or loss-of-signal activity can be used to understand changes in the signaling as they relate to the gene SELP. Furthermore, this assay endpoint can be referred to as a primary readout, because this assay has produced multiple assay endpoints where this one serves a signaling function. To generalize the intended target to other relatable targets, this assay endpoint is annotated to the cell adhesion molecules intended target family, where the subfamily is selectins.\nThe levels of cell surface (or secreted, indicated by the prefix \"s\") biomarker endpoints were measured by ELISA. Overt cytotoxicity to cells in confluent adherent cultures (all systems other than the BT system) was assessed by measuring total protein levels using sulforhodamine B (SRB) staining in parallel cultures at the time of biomarker measurements, indicated as SRB endpoints. For proliferation assays for adherent cell types, individual cell types are cultured at sub-confluence and relative cell numbers quantified by SRB staining at time points optimized for each system (48 h: 3C and CASM3C systems; 72 h: BT and HDF3CGF systems; 96 h: SAg system). SRB was performed by staining cells with 0.1% SRB after fixation with 10% TCA and reading wells at 560 nm.Viability and proliferation of PBMC (T cells) was quantified by Alamar Blue reduction for the SAg and BT systems. For PBMC viability (referred to as PBMC Cytotoxicity within the assay endpoint names), cells were plated (75,000/well in a 96-well plate) and then chemical samples added for 1 h before addition of activators, SEB and TSST-1 (20 ng/mL final concentration each). Cells were incubated for 90 h. Then, Alamar Blue (20 uL/well) (Invitrogen, Cat DAL1100) was added for 6 h, and the plates were read with a fluorescence microplate reader at 546/580 nm (excitation/emission). For PBMC proliferation, cells were plated and activated as above but incubated for only 16 h prior to addition of Alamar Blue. Plates were read after 6 h."}
{"smiles": "CC(=O)/C=C/c1ccccc1", "outcome": "inactive"}
{"smiles": "O=C(O)CCCc1ccc(N(CCCl)CCCl)cc1", "AC50": "13.6 µM (active) and 20 µM (active)"}
{"smiles": "O=[N+]([O-])O", "outcome": "inactive"}
{"smiles": "O=C(CCl)c1ccccc1", "AC50": "3.29 µM (active)"}
{"smiles": "O=C1C=CC(=O)C=C1", "outcome": "inactive", "AC50": "14.1 µM (active)"}
{"smiles": "CCc1cc(C)cc(CC)c1-c1c(OC(=O)C(C)(C)C)n2n(c1=O)CCOCC2", "outcome": "inactive"}
{"smiles": "C=CC(=O)OCC(CC)CCCC", "note": "(stereo not given)", "outcome": "inactive"}
{"smiles": "CCC(C)c1cc([N+](=O)[O-])cc([N+](=O)[O-])c1OC(=O)C=C(C)C", "note": "(stereo not given)", "AC50": "7.89 µM (active)"}
{"smiles": "O=c1c2ccccc2c(=O)c2c1cc(Cl)c1[nH]c3c([nH]c12)c(Cl)cc1c(=O)c2ccccc2c(=O)c13", "outcome": "inactive"}
{"smiles": "[Cd+2].[Cl-].[Cl-]", "AC50": "4.97 µM (active)", "outcome": "inactive"}
{"smiles": "CC(C)(C)C(O)C(Oc1ccc(-c2ccccc2)cc1)n1cncn1", "note": "(stereo not given)", "AC50": "29.7 µM (active)"}
{"smiles": "O=[N+]([O-])c1ccc(Cl)cc1", "outcome": "inactive"}
{"smiles": "CNC(=O)Oc1cc(C)c(SC)c(C)c1", "outcome": "inactive"}
{"smiles": "Cc1ccc(OP(=O)(Oc2ccc(C)cc2)Oc2ccc(C)cc2)cc1", "note": "(tested in a mixture with another compound)", "outcome": "inactive"}
{"smiles": "O=c1[nH]c(Cl)c(Cl)cc1Cl", "outcome": "inactive"}
{"smiles": "COc1ccc(CO)cc1", "outcome": "inactive"}
{"smiles": "CC(C)CCCCCCCOC(=O)c1ccccc1C(=O)OCCCCCCCC(C)C", "outcome": "inactive"}
{"smiles": "Oc1cc(Cl)ccc1Cl", "outcome": "inactive"}
{"smiles": "Clc1ccc(-c2ccccc2)cc1", "AC50": "28.2 µM (active)"}
{"smiles": "CC(C)(C)C(=O)CCl", "outcome": "inactive"}
{"smiles": "CCCOC(=O)c1ccccc1C(=O)OCCC", "outcome": "inactive"}
{"smiles": "Nc1ccc(-c2ccc(N)c(N)c2)cc1N", "AC50": "24.9 µM (active)"}
{"smiles": "COC(C)(C)CCC[C@H](C)C/C=C/C(C)=C/C(=O)OC(C)C", "AC50": "25.6 µM (active)"}
{"smiles": "O=S(=O)(c1ccccc1)c1ccccc1", "outcome": "inactive"}
{"smiles": "CC(C)(c1cc(Cl)c(O)c(Cl)c1)c1cc(Cl)c(O)c(Cl)c1", "AC50": "27.8 µM (active)"}
{"smiles": "CC(C)CCCCCCCOP(=O)(Oc1ccccc1)Oc1ccccc1", "AC50": "15.1 µM (active)"}
{"smiles": "O=[N+]([O-])C=Cc1ccccc1", "AC50": "5.78 µM (active)"}
{"smiles": "CCCC[N+](CCCC)(CCCC)CCCC", "outcome": "inactive"}
{"smiles": "CC1(C)[C@H](C(=O)O[C@H](C#N)c2cccc(Oc3ccccc3)c2)[C@@H]1C=C(Br)Br", "outcome": "inactive"}
{"smiles": "O=C1C(Cl)=C(Cl)C(=O)C(Cl)=C1Cl", "AC50": "12.8 µM (active)"}
{"smiles": "O=P1(NCCCl)OCCCN1CCCl", "note": "(stereo not given)", "outcome": "inactive"}
{"smiles": "C=CCN(CC=C)C(=O)C(Cl)Cl", "outcome": "inactive"}
{"smiles": "CCCCCCCCCCCC#N", "AC50": "20.6 µM (active)"}
{"smiles": "N#CCCCCC#N", "outcome": "inactive"}
{"smiles": "c1ccc(Nc2ccc3ccccc3c2)cc1", "outcome": "inactive"}
{"smiles": "COCC(=O)N(c1c(C)cccc1C)N1CCOC1=O", "outcome": "inactive"}
{"smiles": "CC(C)COP(=O)(OCC(C)C)OCC(C)C", "outcome": "inactive"}
{"smiles": "Oc1ccc(C2(c3ccc(O)cc3)c3ccccc3-c3ccccc32)cc1", "AC50": "3.01 µM (active) and 5.41 µM (active)"}
